# From the supplement of paper PMC8728848
# This is one part of a sample in which the strongest signals are shown more often than they occur.
# B1: SLLPI (Homo sapiens), Q8IXA5 (protein)
# chain: MVSALRGAPLIRVHSSPVSSPSVSGPRRLVSCLSSQSSALSQSGGGSTSAAGIEARSRALRRRWCPAGIMLLALVCLLSCLLPSSEAKLYGRCELARVLHDFGLDGYRGYSLADWVCLAYFTSGFNAAALDYEADGSTNNGIFQINSRRWCSNLTPNVPNVCRMYCSDLLNPNLKDTVICAMKITQEPQGLGYWEAWRHHCQGKDLTEWVDGCDF
# Legend:
# Assay in all cases: glycan array binding signal (z-score within array); higher = stronger binding
# Conditions in all cases: glycan notation: IUPAC condensed, linker removed
# [1] = target: Fuc(a1-2)Gal(b1-3)GalNAc(b1-3)Gal
# Outline: (§1)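 Negative Z-scores can be read as non-binding. The Z-score is calculated within each array and then averaged across arrays of one protein sequence at different concentrations or buffers and across linkers. Arrays, 3228 in all, were curated from the Consortium for Functional Glycomics database and kept only where the protein sequence was available.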
# Fuc(a1-2)Gal(b1-3)GlcNAc = target: Fuc(a1-2)Gal(b1-3)GlcNAc
# Outline: as §1
# Fuc(a1-2)Gal(b1-4)Glc = target: Fuc(a1-2)Gal(b1-4)Glc
# Outline: as §1
# [2] = target: Fuc(a1-2)Gal(b1-4)GlcNAc(b1-3)Gal(b1-4)GlcNAc
# Outline: as §1
# [3] = target: Fuc(a1-2)Gal6S(b1-4)GlcNAc
# Outline: as §1
# Fuc(b1-3)GlcNAc = target: Fuc(b1-3)GlcNAc
# Outline: as §1
# [4] = target: Gal(a1-3)[Gal(a1-4)]Gal(b1-4)GlcNAc
# Outline: as §1
# [5] = target: Gal(b1-3)GalNAc(b1-4)Gal(b1-4)Glc
# Outline: as §1
# [6] = target: Gal(b1-3)GlcNAc(b1-2)Man(a1-3)[Gal(b1-3)GlcNAc(b1-2)Man(a1-6)]Man(b1-4)GlcNAc(b1-4)GlcNAc
# Outline: as §1
# [7] = target: Gal(b1-3)GlcNAc(b1-3)Gal(b1-4)Glc
# Outline: as §1
# [8] = target: Gal(b1-4)GalNAc(a1-3)[Fuc(a1-2)]Gal(b1-4)GlcNAc
# Outline: as §1
# [9] = target: Gal(b1-4)GlcNAc(b1-3)Gal(b1-3)GlcNAc
# Outline: as §1
# [10] = target: Gal3S(b1-3)[Fuc(a1-4)]GlcNAc
# Outline: as §1
# Gal6S(b1-4)Glc6S = target: Gal6S(b1-4)Glc6S
# Outline: as §1
# GalNAc(a1-3)Gal = target: GalNAc(a1-3)Gal
# Outline: as §1
# GlcA(b1-3)GlcNAc = target: GlcA(b1-3)GlcNAc
# Outline: as §1
# GlcA(b1-6)Gal = target: GlcA(b1-6)Gal
# Outline: as §1
# [11] = target: GlcNAc(b1-2)Gal(b1-3)GalNAc
# Outline: as §1
# GlcNAc(b1-3)Gal = target: GlcNAc(b1-3)Gal
# Outline: as §1
# GlcNAc(b1-3)Gal(b1-4)Glc = target: GlcNAc(b1-3)Gal(b1-4)Glc
# Outline: as §1
# [12] = target: Man(a1-2)Man(a1-2)Man(a1-3)Man
# Outline: as §1
# [13] = target: Man(a1-3)[Man(a1-6)]Man(a1-6)[Man(a1-2)Man(a1-3)]Man(b1-4)GlcNAc(b1-4)GlcNAc
# Outline: as §1
# [14] = target: Neu5Ac(a2-3)Gal(b1-4)GlcNAc(b1-2)Man(a1-3)[GlcNAc(b1-2)Man(b1-4)GlcNAc(b1-2)Man(a1-6)]Man(b1-4)GlcNAc(b1-4)GlcNAc
# Outline: as §1
# [15] = target: Neu5Ac(a2-3)Gal(b1-4)[Fuc(a1-3)]GlcNAc(b1-3)Gal(b1-4)GlcNAc
# Outline: as §1
# [16] = target: Neu5Ac(a2-3)Gal(b1-4)[Fuc(a1-3)]GlcNAc(b1-3)Gal(b1-4)[Fuc(a1-3)]GlcNAc(b1-3)Gal(b1-4)[Fuc(a1-3)]GlcNAc
# Outline: as §1
# [17] = target: Neu5Gc(a2-3)Gal(b1-4)GlcNAc
# Outline: as §1
# [18] = target: Neu5Gc(a2-6)Gal(b1-4)GlcNAc
# Outline: as §1
binder,measurement,setting,value
B1,glycan array binding signal (z-score),[1],1.93
same,glycan array binding signal (z-score),Fuc(a1-2)Gal(b1-3)GlcNAc,-0.188
same,glycan array binding signal (z-score),Fuc(a1-2)Gal(b1-4)Glc,0.145
same,glycan array binding signal (z-score),[2],0.263
same,glycan array binding signal (z-score),[3],0.21
same,glycan array binding signal (z-score),Fuc(b1-3)GlcNAc,-0.512
same,glycan array binding signal (z-score),[4],0.947
same,glycan array binding signal (z-score),[5],-0.063
same,glycan array binding signal (z-score),[6],0.777
same,glycan array binding signal (z-score),[7],0.044
same,glycan array binding signal (z-score),[8],-0.332
same,glycan array binding signal (z-score),[9],-0.37
same,glycan array binding signal (z-score),[10],-0.205
same,glycan array binding signal (z-score),Gal6S(b1-4)Glc6S,1.85
same,glycan array binding signal (z-score),GalNAc(a1-3)Gal,1.65
same,glycan array binding signal (z-score),GlcA(b1-3)GlcNAc,0.16
same,glycan array binding signal (z-score),GlcA(b1-6)Gal,-0.073
same,glycan array binding signal (z-score),[11],-0.634
same,glycan array binding signal (z-score),GlcNAc(b1-3)Gal,0.2
same,glycan array binding signal (z-score),GlcNAc(b1-3)Gal(b1-4)Glc,0.579
same,glycan array binding signal (z-score),[12],3.65
same,glycan array binding signal (z-score),[13],1.02
same,glycan array binding signal (z-score),[14],4.44
same,glycan array binding signal (z-score),[15],0.654
same,glycan array binding signal (z-score),[16],0.311
same,glycan array binding signal (z-score),[17],-0.286
same,glycan array binding signal (z-score),[18],-0.251
